Compounds without any hit were thinned out: in the full panel of roughly 83,000, 20% have a hit.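 Activity criterion: percent growth below 10, measured after cells in 96-well plates were exposed to a single compound concentration for 48 hours.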 Values without a mark were called inactive. Calls of active or inactive are those of the source.
Experiments:
Test in all cases: NCI-60 one-dose screen, 48 h (100 = growth as untreated, 0 = no growth, -100 = all killed)
Conditions in all cases: 10 µM
NCI-H23 lung = tested on: NCI-H23 lung
NCI-H226 lung = tested on: NCI-H226 lung
NCI-H322M lung = tested on: NCI-H322M lung
HOP-62 NSCLC = tested on: HOP-62 NSCLC
NCI-H460 lung = tested on: NCI-H460 lung
HOP-92 NSCLC = tested on: HOP-92 NSCLC
NCI-H522 lung = tested on: NCI-H522 lung
A549/ATCC NSCLC = tested on: A549/ATCC NSCLC
786-0 renal = tested on: 786-0 renal
COLO 205 colon = tested on: COLO 205 colon
DU-145 prostate = tested on: DU-145 prostate
K-562 leukemia = tested on: K-562 leukemia
MALME-3M melanoma = tested on: MALME-3M melanoma
MDA-MB-231 breast = tested on: MDA-MB-231 breast
RXF 393 renal = tested on: RXF 393 renal
SF-268 CNS = tested on: SF-268 CNS
SF-295 CNS = tested on: SF-295 CNS
SF-539 CNS = tested on: SF-539 CNS
UACC-257 melanoma = tested on: UACC-257 melanoma
M14 melanoma = tested on: M14 melanoma

| SMILES | growth (NCI-H23 lung) | growth (NCI-H226 lung) | growth (NCI-H322M lung) [%] | growth (HOP-62 NSCLC) | growth (NCI-H460 lung) | growth (HOP-92 NSCLC) | growth (NCI-H522 lung) | growth (A549/ATCC NSCLC) | growth (786-0 renal) | growth (COLO 205 colon) | growth (DU-145 prostate) | growth (K-562 leukemia) | growth (MALME-3M melanoma) | growth (MDA-MB-231 breast) | growth (RXF 393 renal) | growth (SF-268 CNS) | growth (SF-295 CNS) | growth (SF-539 CNS) | growth (UACC-257 melanoma) | growth (M14 melanoma) |
| --- | --- | --- | --- | --- | --- | --- | --- | --- | --- | --- | --- | --- | --- | --- | --- | --- | --- | --- | --- | --- |
| COc1ccc(-n2nnc3c(sc4ccccc43)c2=O)cc1 | 68.5% | 24.7% | 37.7 | -8.23% (active) | -18.2% (active) | -4.08% (active) | 56.6% | 10.8% | 21.4% | 80.7% | 60.2% | 91.5% | 80.6% | 53.8% | 45% | 53.1% | 42.3% | 54.7% | 80.8% | 86.5% |
| Cc1c(C(=O)N[C@H](CO)Cc2ccccc2)[nH]c2ccc(Cl)cc2c1=O | 101% | 120% | 108 | 100% | 106% | 94.7% | 83.8% | 87.1% | 96.4% | 104% | 110% | 95.5% | 104% | 115% | 122% | 104% | 98.2% | 98.9% | 108% | 98.2% |
| CCCc1c(CC)c(=N)c2ccccc2n1C | 88% | 83.2% | 71 | 68.2% | 65.9% | 76.1% | 73.6% | 50.4% | 41% | -18.5% (active) | 62% | -3.78% (active) | -88.7% (active) | 43.1% | 8.09% (active) | 79.5% | -51.9% (active) | 68.1% | -64.1% (active) | -61.6% (active) |
| Cc1nc2scc(-c3ccc(Cl)cc3)n2c(=O)c1CCN1CCOCC1 | 101% | 94.6% | 89.7 | 89% | 107% | 81.6% | 86.8% | 99.6% | 98.8% | 99.9% | 115% | 80.6% | 100% | 78.3% | 118% | 102% | 70.7% | 100% | 108% | 97.8% |
| COc1cc(Nc2ccnc(N3CCN(c4ccnc5cc(Cl)ccc45)CC3)n2)cc(OC)c1 | 9.65% (active) | 9.15% (active) | 23.2 | 9.41% (active) | 6% (active) | -16.6% (active) | -23.2% (active) | 7.47% (active) | -17.9% (active) | -10.7% (active) | 34.1% | 2.73% (active) | -4.19% (active) | 18.5% | -18.3% (active) | 27.7% | -19.2% (active) | -22.1% (active) | 1.09% (active) | -3.5% (active) |
| Cc1cc(OI)c(C(C)C)cc1-c1cc(C(C)C)c(OI)cc1C | 94.9% | 93.7% | 95.9 | 84.9% | 106% | 101% | 94.5% | 94.3% | 103% | 114% | 101% | 98.8% | 105% | 104% | 101% | 96.8% | 101% | 94.3% | 101% | 104% |
| NC1CCC(Nc2nc(NCc3cc(Cl)ccc3O)c3ncn(C4CCCC4)c3n2)CC1 (stereo not given) | -49.1% (active) | -6.72% (active) | 10.9 | -18% (active) | 0.39% (active) | -18.1% (active) | -50.2% (active) | -4.99% (active) | -11.3% (active) | -63.1% (active) | 0.994% (active) | -23.3% (active) | -65.5% (active) | -16.7% (active) | -58.9% (active) | -23.1% (active) | -5.72% (active) | -62.4% (active) | -58.9% (active) | -71.6% (active) |
| CN(C1c2ccccc2Oc2ccccc21)S(=O)(=O)c1cc(Cl)ccc1Cl | 69.8% | 62.7% | 78.4 | 48.6% | 34.5% | 34.8% | 3.68% (active) | 52.4% | 64.1% | 53% | 78.2% | 14.9% | 54.3% | 69.7% | 73.5% | 68.6% | 29.1% | 60.6% | 63.6% | 39.2% |
| O=NN(CCCl)C(=O)NCc1ccc(-c2ccc(CNC(=O)N(CCCl)N=O)cc2)cc1 | 103% | 96.7% | 86.2 | 91.5% | 97.8% | 96.5% | 81.7% | 87.1% | 94.8% | 104% | 112% | 84.2% | 74.3% | 124% | 108% | 69.7% | 83.2% | 65.7% | 96.6% | 95.4% |
| CN(C)CCCN(Cc1ccccc1O)C(=S)Nc1ccc(Cl)cc1 | 108% | 94.5% | 98.1 | 108% | 102% | 86.8% | 96% | 98.1% | 107% | 113% | 121% | 97.5% | 101% | 97% | 93.4% | 102% | 94.7% | 104% | 101% | 108% |
| C=CCNC(=S)NN | 98.2% | 106% | 82.4 | 81.2% | 99% | 84.6% | 91.6% | 69.6% | 98.4% | 107% | 92.5% | 52.4% | 79.7% | 90.9% | 105% | 95.8% | 88.8% | 95.1% | 50.7% | 97.9% |
| COc1cc(C2=Nc3c/c(=C\c4c(O)[nH]c5ccc(Cl)cc45)ccc3=N2)cc(OC)c1OC | 2.68% (active) | 55.4% | 57.2 | -82% (active) | 8.64% (active) | -61.5% (active) | 24.9% | 56.5% | -6.36% (active) | -41.1% (active) | 4.46% (active) | 17.3% | -51.8% (active) | 2.35% (active) | 1.13% (active) | -51.5% (active) | 83.3% | -52.4% (active) | -77% (active) | -21.6% (active) |
| COc1ccccc1NC1=C(N2CCCCC2)C(=O)c2ccccc2C1=O | 98.7% | 84.5% | 80.9 | 98.8% | 87.9% | 57.9% | 82.5% | 74.4% | 87.5% | 92.3% | 105% | 75.5% | 96.9% | 83% | 67.1% | 88.8% | 67.1% | 93.6% | 76.7% | 89.9% |
| Cc1ccc2nc(-c3ccc(OCC(=O)N=Nc4c(O)[nH]c5ccccc45)cc3)[nH]c2c1 | 94.9% | 92.6% | 91.3 | 104% | -13.4% (active) | 81.9% | 79.4% | 79.2% | 36.1% | 58.4% | 73.3% | 5.23% (active) | 95.8% | 74.4% | 102% | 102% | 97.1% | 100% | 103% | 77.3% |
| C#Cc1ccc(-n2c(/C=C/c3cc(OC)c(OC)c(OC)c3)nc3ncccc3c2=O)cc1 | 73.6% | 56.1% | 68.3 | 66.2% | 72.6% | 6.32% (active) | 7.99% (active) | 44.1% | 75.9% | 31.1% | 45.3% | 25.6% | 50% | 58.6% | 36.4% | 63.3% | 38% | 78.8% | 53.8% | 71.9% |
| N#Cc1c(-c2ccccc2)nc(SCC(=O)N2CCOCC2)[nH]c1=O | 104% | 98% | 98.1 | 83.7% | 105% | 88.9% | 83.6% | 101% | 100% | 105% | 112% | 89.8% | 92.4% | 114% | 117% | 104% | 97.1% | 97.1% | 97% | 100% |
